Unmarked numbers belong to inactive results.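 The calls were made as follows: active = z-score of at least 1.8 in each of two replicates, scored against plate mean and spread of sample wells; inactive = the rest.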
Test: viability rescue of complex I mutant cybrids, primary screen, cell-based, galactose medium, ATP luminescence (AID 1645843);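 also: positive z means more ATP and so rescue of galactose-driven cybrid death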
Details: complex I mutant cybrid cells, 72 h, active compounds read high

| Structure (SMILES) | z-score |
| --- | --- |
| O=C(C1CCCCCC1)N1CCC(Cn2cc(CCCO)nn2)CC1 | -0.325 |
| Cc1csc2c(=O)n(Cc3ccc(Cl)s3)cnc12 | -0.505 |
| CC(=O)N1CCC(NCCOc2c(C)cccc2Cl)CC1 | -0.35 |
| CCCn1nc(NC(=O)Cn2ccc(-c3ccccc3F)n2)c2ccccc21 | -1.28 |
| CC(C)Oc1cccc(C(=O)N2CCC(Cn3cc(C4CC4)nn3)CC2)c1 | -0.515 |
| CCCCc1ncc(-c2nc3ccc(C)cc3c(C(=O)N(C)CC)c2C)cn1 | -0.54 |
| CC(=O)c1c(C)nn(CC(=O)Nc2ccc(N3CCOCC3)cc2)c1C | -0.6 |
| O=C(NC(Cn1cccn1)c1ccccc1)c1ccc2nccnc2c1 (stereo not given) | 1.25 |
| Cc1nn(C)cc1-c1ccnc(N2CCN(Cc3ccc(F)cc3)C(=O)C2)n1 | 0.865 |
| CCOC(=O)c1cc(C)nc(N2CCCC(c3nc(C(C)C)no3)C2)n1 (stereo not given) | -0.54 |
| CSCc1ccc(C(=O)Nc2cccc3cccnc23)o1 | 1.12 |
| Cc1nn(C)cc1-c1ccnc(NCCc2nc(-c3ccccn3)no2)n1 | -0.82 |
| COc1ccc(-c2ncnc3sc(C)c(C)c23)c(OC)c1 | 0.66 |
| CC(C)n1cc(C(=O)N2CCCC(c3ccccc3)C2)cn1 (stereo not given) | -0.54 |
| Cc1ccsc1C(=O)N1CCC(n2cc(C(C)(C)O)nn2)CC1 | -0.505 |
| CCCC(C)c1nc2c(cnn2C(C)C(C)C)[nH]1 (stereo not given) | -1.01 |
| O=C(CC1CCCCCC1)N1CCC(n2cc(C3CC3)nn2)CC1 | -0.455 |
| O=C1NCCN(C(=O)c2ccc(Cl)c(F)c2)C1Cc1ccccc1 (stereo not given) | -0.565 |
| CCCC[C@@H](N)C(=O)N1CCC(n2cc(CCCO)nn2)CC1 | -0.47 |
| Cc1cc(C)c(CN[C@@H](C)C(C)C)c(C)c1CO | -0.51 |

| Structure (SMILES) | z-score |
| --- | --- |
| Cc1cccc(C2CCCN(C(=O)c3cc(C(C)C)no3)C2)c1 (stereo not given) | 1.05 |
| Cc1nc(NC(=O)N2CCCC(c3nc4ccccc4[nH]3)C2)nn1C (stereo not given) | 0.195 |
| CC(C)c1ncc(-c2cc(C(=O)N(C)C(C)C)c3ccc(F)cc3n2)cn1 | -0.51 |
| CCC1(CC)CC1C(=O)N1CCC(n2cc(C(C)(C)O)nn2)CC1 (stereo not given) | -0.515 |
| CCOC(=O)c1ccc(N2CCC(c3ccc(F)cc3)C2)nc1 (stereo not given) | 0.975 |
| c1ccc(-c2nccn2Cc2nc(-c3ccccn3)no2)cc1 | 1.27 |
| Cc1nsc(NC(=O)NC(C)c2ccc(Cl)cc2)n1 (stereo not given) | -0.26 |
| CCn1c(C)nc2cc(OC3(C(=O)O)CCCCC3)ccc21 | -0.565 |
| CC(=O)N1CCCN(c2nccc(-c3cnn(-c4ccccc4F)c3)n2)CC1 | -0.71 |
| CC(C)=CCC/C(C)=C/CNCCCc1ccncc1 | -0.52 |
| CCC(CC)(CCC#N)CNC1CCOC(C)(C)C1 (stereo not given) | -0.485 |
| CC1CCCN1C(=O)c1cc(-c2cnn(C(C)C)c2)nc2cc(F)ccc12 (stereo not given) | -0.72 |
| CC1Cc2cc(C(=O)N3CCC(n4cc(CCO)nn4)CC3)ccc2O1 (stereo not given) | 0.36 |
| CCc1nc(C)ccc1OCC(=O)N1CCc2[nH]nc(C3CC3)c2C1 | -0.685 |
| Cc1cc(C)c(CNC(C)CCC(C)C)c(C)c1CO (stereo not given) | 0.435 |
| CCC(CC)(CCC#N)CNC1COC2(CCCCC2)C1 (stereo not given) | -0.53 |
| Cc1ccn(CCN2CCC(Oc3cccc(Cl)c3)CC2)n1 | 0.135 |
| Cc1ccc2nc(Cn3cnc4ccc(F)cc4c3=O)cn2c1 | -0.15 |
| Cc1cc(CN2CCOC(CN)C2)ccc1OC1(C(=O)O)CCSCC1 (stereo not given) | -0.415 |
| O=c1c2cccc(F)c2ncn1CCC1CCCCN1C1CCCC1 (stereo not given) | -0.825 |
